Assay results as given in PubChem BioAssay (Tox21).
Values joined by “and” are separate entries in the source; they are usually repeats but may differ in a detail not shown here. Identical values can stand only once. Where a structure was tested more than once in an assay, its records may differ in their call. Active and inactive are the calls of the source. Unless noted, calls follow the shape of the dose curve; as a rule, active = well fitted curve in the direction sought with a large enough effect in the repeat runs; inconclusive = weak or mixed curves; inactive = no such curve, though single readings can be large; an effect the other way counts as inactive or inconclusive.

Experiments:
[1] = qHTS assay to identify small molecule antagonists of the glucocorticoid receptor (GR) signaling pathway - cell viability counter screen (AID 720693); also: nearly all actives have a fitted effect of over 55% in size
[2] = qHTS assay for identifying genotoxic compounds that show differential cytotoxicity against isogenic chicken DT40 cell lines with known DNA damage response pathways - wild type cell line (AID 743012); also: nearly all actives have a fitted effect of over 60% in size; also: potency is read from the fitted curve at half-maximal effect
Method in brief: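 Parental DNA repair-proficient DT40 cells, 300 per well, were pre-incubated ~0.5 h at 37 C/5% CO2, pin-dosed with compounds in DMSO, then incubated 40 h. Viability was read as CellTiter-Glo luminescence after 30 min at room temperature.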

[3] = qHTS assay for identifying genotoxic compounds that show differential cytotoxicity against isogenic chicken DT40 cell lines with known DNA damage response pathways - Rev3 mutant cell line (AID 743014); also: nearly all actives have a fitted effect of over 55% in size; also: potency is read from the fitted curve at half-maximal effect
[4] = qHTS assay to identify small molecule antagonists of the androgen receptor (AR) signaling pathway - cell viability counter screen (AID 743033; also: nearly all actives have a fitted effect of over 45% in size)
[5] = qHTS assay to identify small molecule antagonists of the androgen receptor (AR) signaling pathway using the MDA cell line - cell viability counter screen (AID 743041; also: nearly all actives have a fitted effect of over 45% in size)
Method in brief: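 MDA-kb2 AR-luc human breast carcinoma cells (MMTV-luciferase, AR/GR responsive) were treated with compounds plus R1881 agonist for 16 h at 37 °C. Viability was read as CellTiter-Fluor fluorescence in the same wells as the reporter assay.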

[6] = qHTS assay to identify small molecule antagonists of the thyroid receptor (TR) signaling pathway - cell viability counter screen (AID 743064); also: nearly all actives have a fitted effect of over 50% in size; also: potency is read from the fitted curve at half-maximal effect
Method in brief: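 In-well cytotoxicity read by CellTiter-Fluor (30 min, 37 C) following 23.5 h exposure of GH3 cells bearing a TRE-luciferase sensor. Compounds were added alongside 1 nM (final) T3 to drive TR transactivation.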

[7] = qHTS assay to identify small molecule antagonists of the thyroid receptor (TR) signaling pathway (AID 743065); also: nearly all actives have a fitted effect of over 55% in size; also: potency is read from the fitted curve at half-maximal effect
Method in brief: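 GH3.TRE-Luc rat pituitary cells carrying two TR response elements driving luciferase were plated for 4 h, given compound plus 1 nM T3 (final), and incubated 23.5 h at 37 C. ONE-Glo luminescence measured reporter inhibition; CellTiter-Fluor fluorescence tracked cytotoxicity.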

[8] = test system: thyroid hormone receptor (rat, GH3 cells); assay: qHTS assay to identify small molecule agonists of the thyroid receptor (TR) signaling pathway (AID 743066; calls by dose curve)
[9] = target: Estrogen receptor (Homo sapiens) (UniProt P03372); assay: qHTS assay to identify small molecule antagonists of the estrogen receptor alpha (ER-alpha) signaling pathway (AID 743069; active = well fitted curve in the direction sought with a large enough effect in the signal ratio in the repeat runs, not every such curve was filed as active; inconclusive = weak or mixed curves, or effect the other way; inactive = no such curve, though single readings can be large or run the other way; the % refers to the signal ratio; also: potency is read from the fitted curve at half-maximal effect)
Method in brief: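 HEK293 cells stably carrying an ER-alpha-UAS-bla beta-lactamase reporter were pre-cultured overnight in 2% charcoal-stripped FBS medium. Test compounds in DMSO were added together with 17beta-estradiol for 18 hr at 37C. Read-out was fluorescence after 2 hr with LiveBLAzer B/G FRET substrate at room temperature.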

[10] = qHTS assay to identify small molecule antagonists of the estrogen receptor alpha (ER-alpha) signaling pathway - cell viability counter screen (AID 743074; calls by dose curve; also: nearly all actives have a fitted effect of over 45% in size)
[11] = target: Estrogen receptor (Homo sapiens) (UniProt P03372); assay: qHTS assay to identify small molecule agonists of the estrogen receptor alpha (ER-alpha) signaling pathway (AID 743075; calls by dose curve)
[12] = target: Estrogen receptor (Homo sapiens) (UniProt P03372); assay: qHTS assay to identify small molecule agonists of the estrogen receptor alpha (ER-alpha) signaling pathway using the BG1 cell line (AID 743079); also: nearly all actives have a fitted effect of over 20% in size
[13] = qHTS assay to identify small molecule antagonists of the estrogen receptor alpha (ER-alpha) signaling pathway using the BG1 cell line (AID 743080; calls by dose curve;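 also: BG1 cells stimulated with 17beta-estradiol alongside compound; nearly all actives have a fitted effect of over 25% in size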; also: potency is read from the fitted curve at half-maximal effect)
Method in brief: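 Endogenous full-length ER-alpha in BG1-Luc-4E2 cells drives a stably integrated 4×ERE luciferase gene; compounds were tested against 17beta-estradiol over 21.5 h, with luminescence and multiplexed viability fluorescence recorded.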

[14] = qHTS assay to identify small molecule antagonists of the estrogen receptor alpha (ER-alpha) signaling pathway using the BG1 cell line - cell viability counter screen (AID 743081);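 also: compound given together with 17beta-estradiol as the ER stimulus; series mostly up to about 70 µM; nearly all actives have a fitted effect of over 45% in size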
Aromatase (Homo sapiens) = Aromatase (Homo sapiens) (UniProt P11511); assay: qHTS assay to identify aromatase inhibitors (AID 743083); also: nearly all actives have a fitted effect of over 55% in size; also: potency is read from the fitted curve at half-maximal effect
[15] = qHTS assay to identify aromatase inhibitors - cell viability counter screen (AID 743084)
[16] = qHTS assay for identifying genotoxic compounds that show differential cytotoxicity against isogenic chicken DT40 cell lines with known DNA damage response pathways - Rad54/Ku70 mutant cell line (AID 743015); also: nearly all actives have a fitted effect of over 60% in size; also: potency is read from the fitted curve at half-maximal effect

Measured: Potency

Chain of Aromatase (Homo sapiens) (P11511 whole entry, looked up): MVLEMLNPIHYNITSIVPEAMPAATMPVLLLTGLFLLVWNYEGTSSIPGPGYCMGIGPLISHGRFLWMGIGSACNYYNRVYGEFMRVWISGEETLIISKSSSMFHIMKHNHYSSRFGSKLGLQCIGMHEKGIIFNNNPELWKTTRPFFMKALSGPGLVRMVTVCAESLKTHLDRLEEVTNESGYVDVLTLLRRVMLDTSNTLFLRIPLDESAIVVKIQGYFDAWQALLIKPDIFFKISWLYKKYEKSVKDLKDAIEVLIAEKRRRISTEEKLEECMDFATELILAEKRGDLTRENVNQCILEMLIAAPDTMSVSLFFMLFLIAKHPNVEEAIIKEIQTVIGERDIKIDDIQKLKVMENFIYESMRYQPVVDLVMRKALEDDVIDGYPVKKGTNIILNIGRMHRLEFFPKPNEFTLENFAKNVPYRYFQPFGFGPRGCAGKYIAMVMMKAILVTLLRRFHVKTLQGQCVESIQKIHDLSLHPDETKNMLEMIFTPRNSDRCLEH
Chain of Estrogen receptor (Homo sapiens) (P03372 whole entry, looked up): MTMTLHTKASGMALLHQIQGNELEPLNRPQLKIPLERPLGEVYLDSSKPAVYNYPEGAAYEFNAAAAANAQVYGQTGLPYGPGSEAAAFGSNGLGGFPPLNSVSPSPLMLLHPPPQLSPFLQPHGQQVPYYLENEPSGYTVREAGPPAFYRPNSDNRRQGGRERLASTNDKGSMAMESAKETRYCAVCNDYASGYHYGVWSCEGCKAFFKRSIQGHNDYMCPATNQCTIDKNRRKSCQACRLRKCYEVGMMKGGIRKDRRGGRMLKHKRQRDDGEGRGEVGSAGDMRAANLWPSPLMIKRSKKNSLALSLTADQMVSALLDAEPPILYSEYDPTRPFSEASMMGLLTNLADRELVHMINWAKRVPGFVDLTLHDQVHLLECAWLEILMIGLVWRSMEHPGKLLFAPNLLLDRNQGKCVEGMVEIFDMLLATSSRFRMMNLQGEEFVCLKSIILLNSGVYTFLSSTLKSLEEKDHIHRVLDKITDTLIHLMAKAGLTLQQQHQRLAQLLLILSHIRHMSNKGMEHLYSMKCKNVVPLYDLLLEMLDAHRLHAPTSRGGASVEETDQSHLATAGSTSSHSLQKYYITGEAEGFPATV

CCC12COCN1COC2
not listed: [16]
inactive: all other assays above

O=Cc1cccc(Oc2ccccc2)c1
not listed: [4] | [12]
inactive: all other assays above

O=S(=O)(c1ccc(Cl)cc1)c1cc(Cl)c(Cl)cc1Cl
active: [13] 48.6 µM
inactive and 48.6 µM (active): [2]
inactive and 54.5 µM (active): [16]
inactive and 61.1 µM (active): [3]
not listed: [4] | [12]
inactive: all other assays above

COC(=O)NC(=S)Nc1ccccc1NC(=S)NC(=O)OC
active: [2] 61.1 µM | [3] 61.1 µM
not listed: [10] | [16]
inactive: all other assays above

Nc1ccc(Br)cc1
active: [9] 3.47 µM [inconclusive]
not listed: [4] | [7]
inactive: all other assays above

CCOC(=O)c1ccccc1C(=O)OCC
not listed: [4]
inactive: all other assays above

CCN(CC)CCO
not listed: [4] | [9] | [11] | [12] | [13]
inactive: all other assays above

CCC[N+](=O)[O-]
not listed: [4] | [7] | [9] | [11] | [12] | [13]
inactive: all other assays above

COC(=O)c1ccccc1N
not listed: [4] | [7] | [9] | [11] | [12] | [13]
inactive: all other assays above

CCCN(CCC)N=O
not listed: [4] | [7]
inactive: all other assays above

CC(Br)C(=O)O (configuration not stated)
not listed: [9] | [16]
inactive: all other assays above

Cc1cccc([N+](=O)[O-])c1
not listed: [4] | [7] | [8] | [11] | Aromatase (Homo sapiens)
inactive: all other assays above

CCC(C)(CC)c1cc(NC(=O)c2c(OC)cccc2OC)on1
active: [2] 52.4 µM | [3] 66 µM | [16] 46.7 µM | [7] 54.6 µM
not listed: [4] | [9] | [11] | [12] | [13]
inactive: all other assays above

CN(C)[C@@H]1C(=O)C(C(N)=O)=C(O)[C@@]2(O)C(=O)C3=C(O)c4c(O)cccc4[C@@](C)(O)[C@H]3C[C@@H]12
not listed: [4] | [9] | [11] | [12] | [13]
inactive: all other assays above

CCOP(OCC)OCC
not listed: [4] | [7]
inactive: all other assays above

COC(=O)NS(=O)(=O)c1ccc(N)cc1
not listed: [16]
inactive: all other assays above

CCCCCCCCCCCC#N
not listed: [4] | [9] | [11] | [12] | [13]
inactive: all other assays above

c1ccc(OP(Oc2ccccc2)Oc2ccccc2)cc1
not listed: [16]
inactive: all other assays above

CC(C)(C)C(O)(CCc1ccc(Cl)cc1)Cn1cncn1 (configuration not stated)
inactive: [1] | [5] | [8] | [10] | [14] | [15]
active: [2] 61.1 µM | [3] 61.9 µM and 61.1 µM | [16] 69.4 µM and 61.1 µM | [6] 68.6 µM | Aromatase (Homo sapiens) 27.6 µM and 48.6 µM
